TDP1 inh – TDP1 (human) enzyme inhibition; Potency, µM (series often up to 130 µM), for the others: top-dose activity change, negative = inhibition, actives largely listed as inhibitors; AID 485290; actives 0.28% (n = 350,000); recombinant TDP1, AlphaScreen DNA substrate cleavage; Q9NUW8; note: % is set by controls: 0 for no effect and ±100 for the full control effect; nearly all actives have a fitted effect of over 40% in size
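Recombinant E. coli-expressed Tdp1 (1 nM) preincubated with compound 15 min at RT, then 5'-biotin/3'-phosphotyrosine-FITC DNA substrate (15 nM) added for 5 min. AlphaScreen beads (10 ug/ml) added, 10 min RT; tyrosine-FITC cleavage read as signal loss.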
Pin1 inhibitor – inhibitors of human Pin1. Q13526. Pin1 FP peptide displacement, HiFluor488, 10 min. Potency, µM (series often up to 115 µM), without a hit: at the top dose activity, negative = inhibition, most hits filed as inhibitors. actives 0.009% (n = 390,000). AID 504891; active = well fitted inhibition curve with a large enough effect in the polarisation, with a control signal flat, not every such curve was filed as active; inconclusive = small, poorly fitted or top-dose-only effect, or effect the other way, or a change in a side signal; inactive = no such curve, though single readings can be large or run the other way; the % refers to the polarisation; note: % is set by controls: 0 for no effect and ±100 for the full control effect
S-ASM inh – blocks human secretory acid sphingomyelinase; placental ASM, HMU-PC fluorogenic substrate, 60 min; Potency, µM (series often up to 57.5 µM), inactives show at the top dose activity change, negative = inhibition, actives largely listed as inhibitors; actives 0.006% (n = 340,000); AID 504937
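Human placenta-derived ASM enzyme was preincubated with compound for 10 minutes at room temperature, then given fluorogenic substrate HMU-PC0 (9 uM final) for 60 minutes at 37 °C; a pH 10 stop preceded fluorescence reading at Ex 386/Em 447 nm.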
PLK1 PBD block – PLK1 (human) polo-box domain binding inhibition | P53350 | Plk1 PBD binding of FITC phosphopeptide, fluorescence polarization | Potency, µM, inactives show max response, negative = inhibition, most hits filed as inhibitors | actives 2.8% (n = 360,000); note: series mostly up to about 57 µM; % is set by controls: 0 for no effect and ±100 for the full control effect; nearly all actives have a fitted effect of over 65% in size
Target sequence (P53350 whole entry, looked up, the tested form may be a part): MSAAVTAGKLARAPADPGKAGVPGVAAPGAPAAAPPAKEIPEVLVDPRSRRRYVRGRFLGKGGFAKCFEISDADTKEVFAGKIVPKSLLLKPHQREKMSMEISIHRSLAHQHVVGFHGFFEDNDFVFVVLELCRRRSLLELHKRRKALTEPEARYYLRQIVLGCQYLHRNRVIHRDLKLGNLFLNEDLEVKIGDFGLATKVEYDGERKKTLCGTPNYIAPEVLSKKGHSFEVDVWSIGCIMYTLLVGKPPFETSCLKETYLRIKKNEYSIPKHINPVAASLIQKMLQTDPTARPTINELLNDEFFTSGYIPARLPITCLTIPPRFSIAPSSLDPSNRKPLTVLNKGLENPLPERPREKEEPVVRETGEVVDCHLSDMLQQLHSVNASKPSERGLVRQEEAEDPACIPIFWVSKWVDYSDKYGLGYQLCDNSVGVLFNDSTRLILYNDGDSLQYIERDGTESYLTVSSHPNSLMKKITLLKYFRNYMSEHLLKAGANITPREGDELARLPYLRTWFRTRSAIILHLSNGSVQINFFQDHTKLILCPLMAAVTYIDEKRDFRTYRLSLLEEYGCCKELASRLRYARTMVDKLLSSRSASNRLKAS
Tb PFK block – T. brucei PFK enzyme inhibition; T. brucei PFK, ADP-Glo luminescence; Potency, µM (top dose mostly 57.5 µM), without a hit: at the top dose activity, negative = inhibition, usual class: inhibitors; actives 0.17% (n = 330,000);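 note: 0% = uninhibited 1x PFK enzyme wells and -100% = no-enzyme wells; nearly all actives have a fitted effect of over 60% in size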
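Compounds were pin-transferred as a titration series up to 57 uM into substrate buffer (0.5 mM F6P, 0.1 mM ATP, pH 8.0), then 1.25 nM PFK was added and reactions ran 45 min before ADP-Glo detection.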
VDR inh – blocks the human vitamin D receptor. P11473. VDR-SRC2-3 peptide fluorescence polarization, 2 h. Potency, µM, for the others: max response, negative = inhibition, most hits filed as inhibitors. actives 0.93% (n = 400,000). AID 504847; note: % is set by controls: 0 for no effect and ±100 for the full control effect
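Signal is fluorescence polarization, reporting how far test compounds block the interaction of VDR with the SRC2-3 coregulator peptide after a 2 h room-temperature incubation.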
* = called active by the depositor; ? = inconclusive; · = no result given; [ ] = another dose, or the depositor's remark. Rows were chosen to be rich in hits. Some 3.1% of all compounds tested hit in one or more screens of this group. Unless noted, calls come from the whole dose curve; as a rule, active = well fitted curve in the direction sought with a large enough effect; inconclusive = small, poorly fitted or top-dose-only effect, or another doubt; inactive = no such curve, though single readings can be large; an effect the other way counts as inactive or inconclusive. Potency is the fitted concentration of half-maximal effect.

SMILES | TDP1 inh | Pin1 inhibitor | S-ASM inh | PLK1 PBD block | Tb PFK block | VDR inh
CCOC(=O)c1ccc(NC(=O)c2cccc(C)c2[N+](=O)[O-])cc1 | 5% | -6% | -24% | -10% | 0% | -14%
CC1CCCCC1NCc1cccc([N+](=O)[O-])c1 (stereo not drawn) | -13% | -2% | -2% | 27µM* | -9% | -13%
Cc1cccc(NC(=O)Cn2c(=O)n(CCCCCC(=O)NCc3ccc4c(c3)OCO4)c(=O)c3sccc32)c1 | -2% | -1% | · | · | · | ?
O=C(CSc1nc(NS(=O)(=O)c2ccccc2)cc(=O)[nH]1)Nc1ccc(F)cc1 | 28µM* | -3% | -1% | -20% | ? | 1%
COc1ccccc1NC(=O)CN1CCN(CC(=O)Nc2ccc(F)cc2)CC1 | 7% | -2% | 2% | -11% | -3% | -5%
COc1ccc(C(=O)NCC(=O)OCC(=O)c2cccc3ccccc23)cc1 | 2% | 1% | · | · | · | -2%
CC1CCCC(C)N1CCCNC(=O)C(=O)Nc1ccc2nc3n(c(=O)c2c1)CCCCC3 (stereo not drawn) | 1% | -8% | -1% | 27µM* | 0% | -29%
O=C(Cn1cnc2scc(-c3ccccc3)c2c1=O)N1CCOCC1 | 2% | 4% | 1% | -4% | · | -3%
Cc1ccc(C2NC(=O)CCC2[N+](=O)[O-])cc1 (stereo not drawn) | 2% | -5% | 8% | 19µM* | 8% | ?
CCC1(c2ccc(Cl)cc2)NC(=S)N(c2ccc(C)cc2)N1 (stereo not drawn) | 5% | 2% | -10% | -11% | -6% | 79µM*
CC(Oc1ccc(Cl)cc1Cl)C(=O)NCCCn1ccnc1 (stereo not drawn) | 3% | -1% | 2% | 24µM* | 1% | -12%
CC(=O)Nc1ccc(C(=O)CCl)cc1 | 3% | 3% | 1% | 5.3µM* | 0% | -27%
CCn1c(C(=O)N2CCC(C(=O)NCCc3ccc(OC)cc3OC)CC2)cc2sccc21 | 0% | -4% | · | · | · | -1%
Cc1cnc(NC(=O)CCNC(=O)c2ccc([N+](=O)[O-])cc2)s1 | -3% | 5% | 4% | 27µM* | 2% | -19%
CC(=O)NCCNc1ncnc2ccc(-c3ccccc3C)cc12 | · | · | · | · | · | 45µM*
COc1ccc(Cn2c(C(=O)O)c(CNCCc3cccs3)c3ccc(C)cc32)cc1 | 3% | -1% | · | · | · | 23%
NC(=S)c1ccc[n+]([O-])c1 | · | 0% | 3% | 19µM* | · | 50µM*
Cc1ccc(C2=NOC(=O)/C2=C\C=C\c2ccccc2)cc1 | 6% | -19% | 0% | 1.7µM* | 5% | -2%
CCCCC[C@@H](/C=C/C1C(=O)C=C[C@H]1C/C=C\CCCC(=O)OC)OC(C)=O (stereo partly drawn) | · | 1% | -11% | -22% | · | 10µM*
NC(=O)CSc1nnc(-c2ccccc2)c(-c2ccccc2)n1 | · | 6% | -1% | -9% | 0% | 3%
COc1ccc(C(CC(=O)Nc2ccc(OC)c(OC)c2)N2Cc3ccccc3C2=O)cc1 (stereo not drawn) | -3% | 1% | · | · | · | 12%
O=C(Nc1ccccc1C(=O)O)c1cccc(NC(=O)c2ccccc2Br)c1 | · | -2% | 8% | -16% | 3% | 8%
Cc1ccc(NC(=O)Nc2nnc(-c3ccncc3)s2)cc1C | -6% | ? | 0% | -3% | -2% | -1%
CC(=O)c1c(C(C)=O)c(C)n(-c2ccc(C(=O)O)cc2)c1C | 0% | 1% | 1% | -7% | 1% | 1%
COC/C=C/C1=CC2=CC(=O)C(C)(OC(=O)c3cnc4ccccc4n3)C(=O)C2=CN1c1ccc(CO)cc1 (stereo not drawn) | · | · | · | · | 4.8µM* | ·
SMILES | TDP1 inh | Pin1 inhibitor | S-ASM inh | PLK1 PBD block | Tb PFK block | VDR inh
O=C(Nc1ccc2nc(-c3ccco3)c(-c3ccco3)nc2c1)NC1CC1 | 3.2µM* | · | 458% | ? | -3% | 71µM*
Cc1cc(C(=O)NN)c2cc(Br)ccc2n1 | -5% | -7% | 6% | 2% | 7% | -11%
CCN(CC)c1ccc(/C=C(\C#N)c2ccccn2)cc1 | -1% | ? | 7% | -7% | 2% | -16%
CCOC(=O)c1scc(-c2ccccc2)c1S(=O)(=O)Nc1ccc(N(C)C)cc1 | 14% | 1% | · | · | · | 20µM*
Cc1ccc(NC(=O)c2cccc(C(=O)Nc3ccc(C)cc3C(=O)O)c2)c(C(=O)O)c1 | · | ? | 2% | 21µM* | 4% | -3%
CC(C)(C)C(=O)Nc1sc2c(c1C(=O)Nc1ccccn1)CCCC2 | 0% | 6% | 8% | 27µM* | 0% | -25%
Cc1ccc(C(C[N+](=O)[O-])c2c(N)n(C)c(=O)n(C)c2=O)cc1 (stereo not drawn) | 2% | 2% | -1% | -17% | 2% | 79µM*
CCc1nn2c(=O)cc(NC3CNC3)nc2s1 | · | 40% | · | · | · | ·
Fc1ccc(-c2nc(Nc3cccc(C(F)(F)F)c3)nc3c2COc2ccccc2-3)cc1 | 9% | 36% | · | · | · | 6%
O=C(OCc1ccccc1)c1cccnc1 | · | · | · | · | · | -4%
O=c1c(O)c(-c2ccccc2)oc2cccc(O)c12 | 10% | · | · | · | · | 15%
Cc1ccc(S(=O)(=O)N2CCC(c3nc(-c4cccs4)nc4ccccc34)CC2)cc1 | · | 1% | · | · | · | -11%
Cc1ccc(CN2CCC(NC(=O)c3ccccc3)CC2)cc1 | · | -14% | -1% | 30µM* | 1% | -11%
COC(=O)Cn1c(Cc2ccccc2)nc2ccccc21 | · | -3% | 10% | 6µM* | -3% | -19%
CC(=O)Nc1ccc(S(=O)(=O)Nc2nnc(CC(C)(C)C)s2)cc1 | 8% | 1% | -1% | 27µM* | 0% | ?
COc1ccc(N2CCN(C(c3cccs3)C(C)NC(=O)C(=O)N3CCOCC3)CC2)cc1 (stereo not drawn) | 10% | -3% | 0% | -3% | 2% | 15%
Cc1ccc(OCC(=O)N(C)CC(=O)NCc2ccco2)c(Br)c1 | 32µM* | ? | -1% | ? | ? | -9%
CCc1ccc(Nc2nnc(SCC(=O)NC(=O)CN3CCCC3=O)s2)cc1 | 18µM* | -5% | -1% | -5% | -26% | -7%
COc1cccc(C(=O)N2C(C(C)C)COc3cc(Br)ccc3S2(=O)=O)c1 (stereo not drawn) | · | · | · | -3% | · | ·
COC(=O)CC1=NN(c2ccccc2)C(=O)/C1=C\c1ccc(OC)cc1 | 0% | -1% | -4% | 2.7µM* | 22% | -25%
O=C(CN1C(=O)S/C(=C\c2ccc(-c3cc(C(=O)O)ccc3Cl)o2)C1=O)Nc1ccc2c(c1)OCO2 | 7.9µM* | · | · | · | -3% | ·
